Data taken from PubChem BioAssay (NCI).
About 79,000 compounds went through this panel and 15% of them were active in at least one assay; those are over-represented in the sample as a whole. Values without a mark were called inactive. Active and inactive are the calls of the source. No stated cut-off is given here; in the data, active means growth inhibition above about 70%; inactive means the rest.

Columns and labels:
[1] = NCI Yeast Anticancer Drug Screen. Data for the rad52 strain (AID 147);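 further: 0% = growth of vehicle-treated control cultures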; details: S. cerevisiae rad52 mutant growth inhibition, hits give high values
Method in brief: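 Measured: yeast growth inhibition. System: strain with a defined DNA damage repair alteration. Reference: vehicle-treated control cultures.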

[2] = NCI Yeast Anticancer Drug Screen. Data for the wt1 strain (AID 149);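 further: 0% = growth of vehicle-treated wt1 cultures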; details: S. cerevisiae wt1 strain (SPY 50644) growth inhibition, hits give high values
Method in brief: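 Measured: growth of wt1 yeast under compound versus vehicle treatment, reported as inhibition.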

[3] = NCI Yeast Anticancer Drug Screen. Data for the rad50EPP+ strain (AID 151);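 further: 0% = growth of vehicle-treated control cultures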; details: S. cerevisiae rad50 mutant strain, hits give high values
Method in brief: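 One strain with a rad50 alteration (rad50EPP+) was compound-treated, its growth then compared to that of vehicle controls.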

[4] = NCI Yeast Anticancer Drug Screen. Data for the mgt1 strain (AID 153); details: S. cerevisiae mgt1 mutant growth inhibition, hits give high values
Method in brief: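 After exposure of the mgt1 yeast mutant to compound, growth was measured and reported as inhibition compared with vehicle controls.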

[5] = NCI Yeast Anticancer Drug Screen. Data for the rad50 strain (AID 155);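 further: 0% = growth of vehicle-only cultures of the same strain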; details: S. cerevisiae rad50 strain growth inhibition, hits give high values
Method in brief: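 Growth of the mutant yeast was measured after compound exposure and referenced to vehicle-treated cultures.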

[6] = NCI Yeast Anticancer Drug Screen. Data for the mec2-1 strain (AID 157); details: S. cerevisiae mec2-1 strain, hits give high values
Method in brief: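 Test agents were screened against the mec2-1 yeast strain, with defined DNA repair or cell cycle alteration. Growth was scored as inhibition against vehicle-only controls.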

[7] = NCI Yeast Anticancer Drug Screen. Data for the rad14 strain (AID 159);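 further: 0% = growth of vehicle-treated control cultures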; details: S. cerevisiae rad14 strain growth inhibition, hits give high values
Method in brief: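 Here, inhibition of yeast growth was measured after compound exposure, using a strain with a genetic defect in DNA damage repair and vehicle-treated cultures as the reference.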

[8] = NCI Yeast Anticancer Drug Screen. Data for the sgs1 mgt1 strain (AID 161);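 further: 0% = growth of cultures given vehicle only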; details: S. cerevisiae sgs1 mgt1 strain, hits give high values
Method in brief: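 Inhibition of yeast growth, normalised to vehicle-treated controls, is reported for a strain bearing genetic alterations in DNA damage repair.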

[9] = NCI Yeast Anticancer Drug Screen. Data for the CLN2oe strain (AID 163);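 further: 0% = growth of vehicle-only control cultures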; details: S. cerevisiae CLN2oe strain, hits give high values
Method in brief: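 Here, growth inhibition in a cell-cycle-altered yeast strain after compound exposure was quantified against vehicle control growth.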

[10] = NCI Yeast Anticancer Drug Screen. Data for the cln2 rad14 strain (AID 165);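 further: 0% = growth equal to vehicle treated cultures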; details: S. cerevisiae cln2 rad14 strain, hits give high values
Method in brief: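 Growth of compound-exposed yeast (cln2 rad14 genotype) measured and expressed as inhibition relative to vehicle.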

[11] = NCI Yeast Anticancer Drug Screen. Data for the bub3 strain (AID 167); details: S. cerevisiae bub3 mutant strain, hits give high values
Method in brief: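 Whole-cell yeast assay. The mutant strain was incubated with compounds, and growth inhibition was determined by comparison with vehicle-treated cells.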

[12] = NCI Yeast Anticancer Drug Screen. Data for the wt2 strain (AID 169);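 further: 0% = growth of vehicle-treated yeast cultures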; details: S. cerevisiae wt2 strain growth inhibition, hits give high values
Method in brief: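 Genetically defined yeast strains from a DNA-repair/cell-cycle panel were used. Compound-exposed yeast growth was measured, and the inhibition was calculated relative to vehicle treatment.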

[13] = NCI Yeast Anticancer Drug Screen. Data for the mlh1 strain (AID 171);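 further: 0% = growth of vehicle-treated control cultures of the same strain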; details: S. cerevisiae mlh1 strain growth inhibition, hits give high values
Method in brief: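 Here the genetically defined yeast mutant is grown with each compound, and the extent to which its growth falls below that of vehicle-exposed cells is reported.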

[14] = NCI Yeast Anticancer Drug Screen. Data for the sgs1 strain (AID 173);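 further: 0% = growth of vehicle-only control cultures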; details: S. cerevisiae sgs1 mutant, hits give high values
Method in brief: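 Relative growth inhibition, referenced to vehicle, was determined in a yeast strain with a defined alteration affecting DNA damage repair or cell cycle control after compound exposure.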

[15] = NCI Yeast Anticancer Drug Screen. Data for the mlh1 rad18 strain (AID 175); details: S. cerevisiae mlh1 rad18 strain growth inhibition, hits give high values
Method in brief: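 In this whole-cell yeast screen, a strain with altered DNA damage repair is challenged with compound, and its growth is measured against matched vehicle-treated controls.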

[16] = NCI Yeast Anticancer Drug Screen. Data for the rad18 strain (AID 177); details: S. cerevisiae rad18 mutant growth inhibition, hits give high values
Method in brief: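 Screen uses a yeast strain with a defined lesion in DNA damage repair; compound effect is read as loss of growth compared to untreated vehicle cultures.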

[17] = at 5.0 µM (retest, dose inferred, filed as 0.5)
[18] = at 50.0 µM (retest, dose inferred, filed as 5.0)

O=C(Nc1ccc(Cl)cc1)c1cc2cc(N=Nc3ccccc3Cl)ccc2oc1=O
growth inhibition ([1]; at 1.2 µM): 8%
growth inhibition ([1]; at 3.7 µM): 25%
growth inhibition ([1]; at 11.0 µM): 58%
growth inhibition ([1]; at 33.0 µM): 89% (active)
growth inhibition ([1]; at 100.0 µM): 92% (active)
growth inhibition ([2]; at 1.2 µM): 3%
growth inhibition ([2]; at 3.7 µM): 8%
growth inhibition ([2]; at 11.0 µM): 26%
growth inhibition ([2]; at 33.0 µM): 72% (active)
growth inhibition ([2]; at 100.0 µM): 93% (active)
growth inhibition ([3]; at 1.2 µM): 39%
growth inhibition ([3]; at 3.7 µM): 75% (active)
growth inhibition ([3]; at 11.0 µM): 89% (active)
growth inhibition ([3]; at 33.0 µM): 90% (active)
growth inhibition ([3]; at 100.0 µM): 86% (active)
growth inhibition ([4]; at 1.2 µM): 3%
growth inhibition ([4]; at 3.7 µM): 11%
growth inhibition ([4]; at 11.0 µM): 48%
growth inhibition ([4]; at 33.0 µM): 92% (active)
growth inhibition ([4]; at 100.0 µM): 95% (active)
growth inhibition ([5]; at 1.2 µM): 4%
growth inhibition ([5]; at 3.7 µM): 13%
growth inhibition [5, 17]: 54%
growth inhibition ([5]; at 11.0 µM): 38%
growth inhibition ([5]; at 33.0 µM): 84% (active)
growth inhibition [5, 18]: 54%
growth inhibition ([5]; at 50.0 µM): 88.8% (active)
growth inhibition ([5]; at 100.0 µM): 90% (active)
growth inhibition ([6]; at 1.2 µM): 3%
growth inhibition ([6]; at 3.7 µM): 10%
growth inhibition [6, 17]: 7%
growth inhibition ([6]; at 11.0 µM): 40%
growth inhibition ([6]; at 33.0 µM): 94% (active)
growth inhibition [6, 18]: 7%
growth inhibition ([6]; at 50.0 µM): 88.5% (active)
growth inhibition ([6]; at 100.0 µM): 95% (active)
growth inhibition ([7]; at 1.2 µM): 4%
growth inhibition ([7]; at 3.7 µM): 5%
growth inhibition ([7]; at 11.0 µM): 62%
growth inhibition ([7]; at 33.0 µM): 95% (active)
growth inhibition ([7]; at 100.0 µM): 94% (active)
growth inhibition [8, 17]: 25%
growth inhibition [8, 18]: 25%
growth inhibition ([8]; at 50.0 µM): 84.8% (active)
growth inhibition ([9]; at 1.2 µM): 3%
growth inhibition ([9]; at 3.7 µM): 13%
growth inhibition ([9]; at 11.0 µM): 40%
growth inhibition ([9]; at 33.0 µM): 89% (active)
growth inhibition ([9]; at 100.0 µM): 92% (active)
growth inhibition [10, 17]: 12%
growth inhibition [10, 18]: 12%
growth inhibition ([10]; at 50.0 µM): 82.8% (active)
growth inhibition ([11]; at 1.2 µM): -14%
growth inhibition ([11]; at 3.7 µM): -19%
growth inhibition [11, 17]: 13%
growth inhibition ([11]; at 11.0 µM): 26%
growth inhibition ([11]; at 33.0 µM): 93% (active)
growth inhibition [11, 18]: 13%
growth inhibition ([11]; at 50.0 µM): 86.2% (active)
growth inhibition ([11]; at 100.0 µM): 93% (active)
growth inhibition ([12]; at 1.2 µM): 5%
growth inhibition ([12]; at 3.7 µM): 15%
growth inhibition ([12]; at 11.0 µM): 57%
growth inhibition ([12]; at 33.0 µM): 91% (active)
growth inhibition ([12]; at 100.0 µM): 94% (active)
growth inhibition ([13]; at 1.2 µM): 1%
growth inhibition ([13]; at 3.7 µM): 7%
growth inhibition ([13]; at 11.0 µM): 38%
growth inhibition ([13]; at 33.0 µM): 95% (active)
growth inhibition ([13]; at 100.0 µM): 95% (active)
growth inhibition ([14]; at 1.2 µM): 11%
growth inhibition ([14]; at 3.7 µM): 24%
growth inhibition ([14]; at 11.0 µM): 70% (active)
growth inhibition ([14]; at 33.0 µM): 93% (active)
growth inhibition ([14]; at 100.0 µM): 92% (active)
growth inhibition [15, 17]: 23%
growth inhibition [15, 18]: 23%
growth inhibition ([15]; at 50.0 µM): 85.4% (active)
growth inhibition ([16]; at 1.2 µM): 4%
growth inhibition ([16]; at 3.7 µM): 24%
growth inhibition ([16]; at 11.0 µM): 68%
growth inhibition ([16]; at 33.0 µM): 92% (active)
growth inhibition ([16]; at 100.0 µM): 91% (active)
